15 compounds from PubChem BioAssay (NCI) can be followed below.

About 83,000 compounds went through this panel and 20% of them were active in at least one assay; those are over-represented in the sample as a whole.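 Testing used 96-well plates and a 48-hour single-concentration exposure. Example: -40 means 40% of the starting cells died.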 Unmarked numbers belong to inactive results. Activity calls are given as the source filed them. How the source made its calls: active means growth percent below 10; inactive means the rest.

The subject of the test is MDA-MB-468 breast. As to the kind of experiment: NCI-60 one-dose screen, 48 h (100 = growth as untreated, 0 = no growth, -100 = all killed). The settings on record: 10 µM unless noted.
As to `CCOC(=O)C(=Cc1cccc(C#N)c1)C(=O)OCC`, the growth was 43%.
As for `C1=C2CNCC3=Cc4ccc5ccccc5c4OC23Oc2c1ccc1ccccc21`, the growth is 50.4%.
The figure for `Nc1ncnc2c1N=C(c1ccc(F)cc1)CC(c1sc(Cl)nc1Cl)N2` (stereo not given) is 91.4%; for `COc1cc(/C=C\C(C)=N\Nc2ccccc2)ccc1O` it is 49%; for `Cc1cc(Nc2nc(-c3ccc(F)cc3)nc3ccccc23)n[nH]1` it is 58.2%.
The figure for `C#Cc1ccc(-n2c(/C=C/c3ccc(O)c(OC)c3)nc3ncccc3c2=O)cc1` is 89.8%.
As to `Cc1ccc(N=NC2C(=O)N(c3ccc(Cl)cc3)N(c3ccc(Cl)cc3)C2=O)cc1`, the growth was 107%.
Take `COc1ccc(S(=O)(=O)n2cc(C3OC(c4cc(OC)c(OC)c(OC)c4)=NN3C(C)=O)c3ccccc32)cc1OC` (stereo not given): the growth was 105%.
The figure for `OC1CCN(CCCOc2c3ccc(Cl)cc3nc3c2oc2ccccc23)CC1` is -43.9% (active); for `CCCCNc1ccc(-c2ccc(NCCCC)cc2)cc1` it is 29.9%; for `CCN1C(=O)N(c2ccccc2)C2Nn3c(s/c(=C4\C(=O)N(C(C)C)c5ccccc54)c3=O)=NC21` (stereo not given) it is 108%.
For the compound `CN(C)CCCOc1ccc(OCCCN(C)C)c2c1C(=O)c1ccccc1C2=O`, the growth is -33.7% (active).
With `Cc1c(Cl)cccc1NC(=O)c1sc2nc3c(cc2c1N)CN(Cc1ccccc1)CC3`, the growth is 29.1%.
The figure for `O=C(Nc1ccc(-c2nc3cc4ccccc4cc3[nH]2)cc1)c1cccc(Br)c1` is 48.3%.
As for `C#CCn1cccc1CNc1ccc(OC)cc1`, the figure is -76.9% (active).
